Compound activity deposited in PubChem by National Center for Advancing Translational Sciences (NCATS).
TDP1 cell noCPT: qHTS for Inhibitors of human tyrosyl-DNA phosphodiesterase 1 (TDP1): qHTS in cells in absence of CPT; DT40 Tdp1-/- hTDP1 cells, no CPT, ATP luminescence, 48 h; Potency, µM (titrated, usually from 46.2 µM), usual class: inhibitors; 420,000 compounds, 15% hits; note: nearly all actives have a fitted effect of over 55% in size
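No-CPT arm: Tdp1-/-;hTDP1 DT40 cells (400/well) plus compounds, incubated ≥48 hr at 37 °C. Readout CellTiter-Glo luminescence.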
DT40 TDP1 CPT: growth inhibition of DT40 Tdp1-/-;hTDP1 cells with camptothecin (screen for TDP1 inhibitors); chicken DT40 Tdp1-/-;hTDP1 cells + 20 nM CPT, ATP luminescence, 48 h; Potency, µM (top dose mostly 46.2 µM), most hits filed as inhibitors; 420,000 compounds, 12% hits; AID 686979; note: nearly all actives have a fitted effect of over 55% in size
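Cell growth measured by CellTiter-Glo luminescence after a minimum 48 h, 37 C compound exposure with 20 nM CPT in Tdp1-knockout DT40 cells stably expressing hTDP1, seeded 400/well; qHTS titration format.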
HT1080 IDH1KD tx: kills HT-1080 cells with IDH1 knockdown; 360,000 compounds, 2% hits; HT-1080 IDH1 knockdown viability, ATP luminescence, 48 h; AID 686971; Potency, µM (doses to about 46.1 µM), actives largely listed as cytotoxic
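Knockdown cells (IDH1KD HT-1080) received compounds 2 h after plating at 750 cells/well and were kept 48 h at 37 °C in 5% FBS RPMI. A CellTiter-Glo luminescence read gave % activity for curve fitting.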
HT1080-NT tox: kills 2HG-producing HT-1080-NT fibrosarcoma cells; HT-1080-NT fibrosarcoma viability, CellTiter-Glo ATP luminescence, 48 h; AID 686970; Potency, µM (top dose mostly 46.1 µM), hits mostly cytotoxic; 360,000 compounds, 1.6% hits;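 note: NT is the 2HG producing partner of a matched IDH1 knockdown line; nearly all actives have a fitted effect of over 55% in size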
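Viability by CellTiter-Glo luminescence after 48 h compound exposure at 37C of HT-1080-NT cells (750/well, RPMI, 5% FBS). % activity scaled between DMSO wells and medium-only wells, then curve-fitted and categorized by curve class.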
IL-1B inflam inh: inhibitors of inflammasome signaling (IL-1 beta secretion) | THP-1 LPS/ATP IL-1B secretion, AlphaLISA, 16 h; stronger effect = lower value | activity change, % at 57.5 µM | 360,000 compounds, 4.7% hits | AID 743279; in the data active = activity change below about -50%; inconclusive = mostly about -30% to -49%
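Secreted IL-1B measured by AlphaLISA bead assay after 16 h compound exposure of THP-1 cells; compounds (final up to 57.5 uM) added 1 h before LPS (250 ng/mL) and ATP (1.25 mM) stimulation; lower signal means less secretion.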
Of the large screens only hits and unclear results are named; the others gave an inactive call. Only some compounds are listed: those with a hit (about 19% of all), similar ones and a draw of the others. Unless noted, calls come from the whole dose curve; as a rule, active = well fitted curve in the direction sought with a large enough effect; inconclusive = small, poorly fitted or top-dose-only effect, or another doubt; inactive = no such curve, though single readings can be large; an effect the other way counts as inactive or inconclusive.

CC(Sc1nnc(-c2cccnc2)o1)C(=O)NC1CCCCC1 (configuration not stated)	none
O=C(NC(=S)NC1CCSC1=O)c1cccs1 (configuration not stated)	TDP1 cell noCPT 29µM
CC(=O)c1ccc(N2CCN(C(=O)c3cc4c(-c5ccccc5F)nn(C)c4s3)CC2)cc1	TDP1 cell noCPT 18.4µM, DT40 TDP1 CPT 18.4µM
Cc1nc(CNS(=O)(=O)c2ccc3c(c2)CCCC3)cs1	TDP1 cell noCPT inconclusive, DT40 TDP1 CPT 16µM
COC(=O)CCCn1nc(NC(=O)c2ccco2)cc1C	none
Cc1cc(C)c2cc(C(=O)N3CCC(C(=O)c4ccc(F)cc4)CC3)[nH]c2c1	TDP1 cell noCPT 21µM, DT40 TDP1 CPT inconclusive, HT1080 IDH1KD tx inconclusive, HT1080-NT tox inconclusive, IL-1B inflam inh inconclusive
COc1ccc(OC)c(NS(=O)(=O)c2ccc3c(c2)C(C)(C)C(=O)N3C)c1	TDP1 cell noCPT inconclusive
COc1ccc2c(/C=N/NS(=O)(=O)c3ccc(C)cc3)c[nH]c2c1	none
COCCn1c(SCC(=O)Nc2ccc3[nH]c(=O)[nH]c3c2)nc2ccccc21	TDP1 cell noCPT inconclusive
CCNc1nc(C)c2cc(Br)c(=O)n(CC)c2n1	TDP1 cell noCPT 2.9µM, DT40 TDP1 CPT 3.7µM, HT1080 IDH1KD tx 2.1µM, HT1080-NT tox 2.9µM
Nc1c(C(=O)Nc2ccc(F)cc2)sc(=S)n1-c1ccccc1F	DT40 TDP1 CPT inconclusive, HT1080 IDH1KD tx inconclusive, HT1080-NT tox inconclusive, IL-1B inflam inh inconclusive
CCNc1ncc2nc(-c3ccc(OC)cc3)c(=O)n(CCOC)c2n1	none (no result: HT1080 IDH1KD tx, HT1080-NT tox, IL-1B inflam inh)
COc1ccc(C(CCN2CCCC2)c2c(O)cc(OC)cc2OC)cc1 (configuration not stated)	TDP1 cell noCPT inconclusive, DT40 TDP1 CPT 18.4µM
O=C(NCCCN1CCOCC1)c1ccc2nc(Cc3cccc(Cl)c3)oc2c1	none
COc1ccc(-c2csc3ncnc(Oc4cccc5ccc(C)nc45)c23)cc1	TDP1 cell noCPT inconclusive, DT40 TDP1 CPT 16.4µM
O=C(N/N=C/C(Br)=C\c1ccccc1)c1cccs1	TDP1 cell noCPT 13µM, DT40 TDP1 CPT 15µM, HT1080 IDH1KD tx 21µM, HT1080-NT tox inconclusive (no result: IL-1B inflam inh)
CCc1cccc(NS(=O)(=O)c2ccc3c(c2)NC(=O)C(C)S3)c1 (configuration not stated)	TDP1 cell noCPT inconclusive, DT40 TDP1 CPT 21µM
COc1ccc(CCNC(=O)c2cc3c(=O)n(C)c4ccccc4c3n2C)cc1OC	TDP1 cell noCPT 16µM, DT40 TDP1 CPT inconclusive
O=C(c1ccc(=O)[nH]c1)N(Cc1cccs1)C1(C(=O)NC2CCCC2)CCCCC1	none
CCCCCCCCC(NC(=O)c1ccc(C#N)cc1)C(=O)NCCC (configuration not stated)	TDP1 cell noCPT inconclusive, DT40 TDP1 CPT inconclusive
COc1ccc(/C(C)=N/Nc2nc3ccccc3n3cnnc23)cc1OC	TDP1 cell noCPT 21µM, DT40 TDP1 CPT inconclusive
Nc1cc(C(=O)O)ccc1Sc1ccccc1C(=O)O	TDP1 cell noCPT inconclusive
CC(C)(C)OC(=O)N1CCC(CC2CC(c3ccc(Cl)cc3)=NO2)(C(=O)NCC2CCCCC2)CC1 (configuration not stated)	TDP1 cell noCPT 16µM, DT40 TDP1 CPT 23µM, HT1080 IDH1KD tx inconclusive, HT1080-NT tox inconclusive
